This note sets out measurements from PubChem BioAssay (NCATS).

Where “and” joins values, the source holds several entries; their conditions need not be identical. Equal entries are not always repeated. Values without a mark were called inactive. Results filed as inconclusive are left out. Calls of active or inactive are those of the source. Unless noted, calls come from the whole dose curve; as a rule, active = well fitted curve in the direction sought with a large enough effect; inconclusive = small, poorly fitted or top-dose-only effect, or another doubt; inactive = no such curve, though single readings can be large; an effect the other way counts as inactive or inconclusive.

Experiment [1] is described as follows: MultiTox-Fluor Cytotoxicity Assay - LYMP1-001 - Dead Cells (AID 946). Note: potency is the fitted concentration of half-maximal effect. In short, it runs like this:
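LYMP1-001 lymphoblastoid cells (2500/well) treated 16 h at 37 C. Dead-cell protease cleavage of bis-AAF-R110 read at Ex/Em 485/520. Normalized to DMSO and 15 uM tetraoctylammonium bromide; AC50 from Hill fits.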

Experiment [2] can be described thus: MultiTox-Fluor Cytotoxicity Assay - LYMP1-002 - Live Cells (AID 955). Note: potency is the fitted concentration of half-maximal effect. In short, it runs like this: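 Read-out is live-cell protease activity (cell-permeant GF-AFC substrate, fluorescence Ex/Em=405/510), where a decrease indicates acute toxicity. Human lymphoblastoid cells were treated 16 hours at 37 C in a concentration series, and AC50 values came from standard Hill modelling.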

Experiment [3] can be described thus: MultiTox-Fluor Cytotoxicity Assay - LYMP1-003 - Dead Cells (AID 961). Note: nearly all actives have a fitted effect of over 70% in size. Note: potency is the fitted concentration of half-maximal effect. Put shortly:
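LYMP1-003 human lymphoblastoid cells (2500/well) exposed to compound 16 h at 37 C in complete medium; dead-cell protease read with bis-AAF-R110 fluorescence (Ex/Em 485/520) after 60 min at room temperature. Normalized to DMSO and 15 uM tetraoctylammonium bromide; AC50 from Hill fit.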

A short description of experiment [4]: MultiTox-Fluor Cytotoxicity Assay - LYMP1-003 - Live Cells (AID 962). Note: potency is the fitted concentration of half-maximal effect. In short, it runs like this:
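qHTS, 1536-well; 2500 cells/well LYMP1-003; 5 hr 37 C settle; cpd 16 hr 37 C; MultiTox-Fluor reagent 60 min RT; live-cell protease fluor. 405/510; Hill-fit AC50; tetraoctylammonium bromide pos. ctrl.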

Experiment [5] is described as follows: Cell Viability - LYMP1-003 - Assay at 40 hr (AID 964). Note: nearly all actives have a fitted effect of over 60% in size. Note: potency is the fitted concentration of half-maximal effect. In short, it runs like this: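 Cells were seeded at 2500 per well and incubated 5 hr at 37 C. Compounds were added across a concentration series and left 40 hr at 37 C. CellTiter-Glo was added for 30 min at room temperature before luminescence reading.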
Experiment [6] in a line: Cell Viability - LYMP2-011 (AID 969). Note: nearly all actives have a fitted effect of over 60% in size. Note: potency is the fitted concentration of half-maximal effect. Put shortly:
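2500 cells/well, 5 hr 37 C; compound added, 24 hr 37 C; CellTiter-Glo 30 min RT; luminescence. qHTS concentration-response, Hill-equation AC50. Tetraoctylammonium bromide positive control.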

Experiment [7] is described as follows: Cell Viability - LYMP2-013 (AID 970). Note: nearly all actives have a fitted effect of over 55% in size. Note: potency is the fitted concentration of half-maximal effect. Put shortly: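 qHTS; 2500 lymphoblastoid cells/well; 5 hr 37 C settle; cpd 24 hr 37 C; CellTiter-Glo, 30 min RT; luminescence. AC50 = Hill fit.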
Experiment [8] in a line: Cell Viability - LYMP2-017 (AID 972). Note: nearly all actives have a fitted effect of over 55% in size. Note: potency is the fitted concentration of half-maximal effect. In short, it runs like this:
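2500 cells/well, 5 h 37 C; cpd 24 h 37 C in complete medium; CellTiter-Glo, 30 min RT; luminescence (ATP). AC50 via Hill fit, qHTS.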

Experiment [9] in a line: Cell Viability - LYMP2-002 (AID 977).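 Note: compound exposure lasted 24 h at 37 °C.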 Note: potency is the fitted concentration of half-maximal effect. In short, it runs like this: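 Human lymphoblastoid LYMP2-002 cells, 2500 per well, exposed to compounds for 24 h at 37 C in complete medium; viability read as intracellular ATP by CellTiter-Glo luminescence, AC50 from Hill fits.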
Experiment [10] in a line: Cell Viability - LYMP2-006 (AID 978). Note: nearly all actives have a fitted effect of over 60% in size. Note: potency is the fitted concentration of half-maximal effect. In short, it runs like this:
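Human lymphoblastoid cells, 2500 per well, were preincubated 5 hr at 37 C, then exposed to compounds for 24 hr at 37 C in complete medium. Viability was read as intracellular ATP by CellTiter-Glo luminescence; AC50 from Hill-equation fits of qHTS concentration-response data.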

Experiment [11] can be described thus: Cell Viability - LYMP2-007 (AID 979).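 Note: cells exposed to compound for 24 h before reading; nearly all actives have a fitted effect of over 60% in size.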 Note: potency is the fitted concentration of half-maximal effect. Put shortly:
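Luminescent ATP signal (CellTiter-Glo) serves as the viability read-out after 24 hr compound treatment of lymphoblastoid cells in complete medium at 37 C. Concentration-response data were fitted to the Hill equation to give AC50 values.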

Experiment [12] can be described thus: Cell Viability - LYMP2-010 (AID 981). Note: nearly all actives have a fitted effect of over 55% in size. Note: potency is the fitted concentration of half-maximal effect. In short, it runs like this: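 Luminescent ATP signal (CellTiter-Glo) served as the viability read-out. Cells of the human lymphoblastoid line were treated with compound over a concentration range for 24 hours at 37 C, and AC50 values came from Hill-equation modeling.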
Experiment [13] is described as follows: Cell Viability - LYMP2-012 (AID 982).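 Note: cellular ATP by luciferase luminescence where a drop means cytotoxicity; cells exposed to compound for one day before reading; nearly all actives have a fitted effect of over 55% in size.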 Note: potency is the fitted concentration of half-maximal effect.
Experiment [14] can be described thus: Cell Viability - LYMP2-016 (AID 984). Note: nearly all actives have a fitted effect of over 55% in size. Note: potency is the fitted concentration of half-maximal effect. Put shortly:
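Human lymphoblastoid cells (LYMP2-016), 2500/well in complete medium, preincubated 5 hr at 37 C, then compound-treated 24 hr at 37 C. Intracellular ATP read by CellTiter-Glo luminescence after 30 min at room temperature; AC50 from Hill-equation concentration-response fits.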

The nature of experiment [15]: Cell Viability - LYMP2-018 (AID 985).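 Note: compound exposure lasted 24 hr at 37 °C; nearly all actives have a fitted effect of over 50% in size.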 Note: potency is the fitted concentration of half-maximal effect. In short, it runs like this:
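Luminescent ATP signal (CellTiter-Glo, read after 30 min at room temperature) reports viable cells after 24 hr compound treatment at 37 C. Concentration-response data were fitted to the standard Hill equation for AC50.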

A short description of experiment [16]: Cell Viability - LYMP2-020 (AID 986). Note: nearly all actives have a fitted effect of over 55% in size. Note: potency is the fitted concentration of half-maximal effect. Put shortly: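 Luminescent ATP signal (CellTiter-Glo, 30 min at room temperature) is the read-out after 24 h compound treatment of lymphoblastoid cells at 37 C. AC50 values come from Hill-equation fits across concentrations.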
Experiment [17] is described as follows: Cell Viability - LYMP2-022 (AID 987). Note: nearly all actives have a fitted effect of over 55% in size. Note: potency is the fitted concentration of half-maximal effect. In short, it runs like this: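 qHTS: human lymphoblastoid cells 2500/well; 5 hr 37 C; cpd added; 24 hr 37 C; CellTiter-Glo, 30 min RT; luminescence. AC50 via Hill fit; tetraoctylammonium bromide positive ctrl.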
Experiment [18] can be described thus: Cell Viability - LYMP2-024 (AID 988). Note: nearly all actives have a fitted effect of over 60% in size. Note: potency is the fitted concentration of half-maximal effect. In short, it runs like this:
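Steps: seed 2500 cells/well, 5 hr 37 C; add compound, 24 hr 37 C; add CellTiter-Glo, 30 min room temperature; read luminescence. AC50 derived by Hill modelling of concentration-dependent ATP loss.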

Experiment [19] can be described thus: qHTS assay for small molecule agonists of the antioxidant response element (ARE) signaling pathway measured by Nrf2-dependant transcriptional activity - cell viability counter screen (AID 720653; active = well fitted curve in the direction sought with a large enough effect in the repeat runs; an effect the other way counts as inactive or inconclusive; note: % is set by controls: 0 for no effect and ±100 for the full control effect). The conditions noted are these: ARE-bla HepG2 viability, CellTiter-Glo ATP luminescence, 16 h; max response: active compounds read low. In short, it runs like this:
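ARE-bla HepG2 cells treated with compounds for 16 h at 37C; this counter screen measures viability as intracellular ATP by CellTiter-Glo luminescence after 30 min at room temperature.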

A short description of experiment [20]: qHTS assay for cell viability of HEK293 cells (AID 743288). Note: % is set by controls: 0 for no effect and ±100 for the full control effect; nearly all actives have a fitted effect of over 50% in size. As to conditions: ATP luminescence (CellTiter-Glo), 18 h; max response: active compounds read low. Put shortly:
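Parental HEK293 cells were seeded at 2,000 cells/well, rested at least 5 h at 37 C, then exposed to compounds in DMSO for 18 h at 37 C. Viability was read as ATP-dependent luciferase luminescence after 30 min at room temperature.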
A general note: In qHTS, concentration-response curves come from the screen itself.

For `C=CC(=O)OCCOCCOCCOCCOC(=O)C=C`, the Potency in experiment [1] was 50.1 µM (active); in [2], 12.6 µM (active) and 15.8 µM (active); in experiment [3], 20 µM (active) and 25.1 µM (active); in [4], 25.1 µM (active) and 31.6 µM (active); in experiment [5], 12.6 µM (active) and 31.6 µM (active); in experiment [6], 20 µM (active) and 25.1 µM (active). Moreover, the Potency was 20 µM (active) and 25.1 µM (active) in [7]; 20 µM (active) in experiment [8]; 15.8 µM (active) and 25.1 µM (active) in [9]; 25.1 µM (active) in [10]; 20 µM (active) in experiment [11]; 15.8 µM (active) in experiment [12]. The Potency was 12.6 µM (active) in [13]; 20 µM (active) and 15.8 µM (active) in experiment [14]; 15.8 µM (active) in [15]; 12.6 µM (active) and 15.8 µM (active) in experiment [16]; 12.6 µM (active) in experiment [17]; 12.6 µM (active) and 15.8 µM (active) in [18]. Further, the max response in experiment [19] was -13%.
Turning to `O=C(O)CC(C(=O)O)C(CC(=O)O)C(=O)O` (centres undefined), the Potency entry in [1], in [2], in experiment [3], in [4], in experiment [5] and in experiment [6] was “inactive” throughout. Further, the Potency entry in experiment [7], in [8], in experiment [9], in experiment [10], in [11] and in experiment [12] was “inactive” throughout. Further, the Potency entry in experiment [13], in [14], in experiment [15], in experiment [16], in experiment [17] and in [18] was “inactive” each time. Further, the max response was -9.78% and -3.54% in [19]; -0.385% and -19.1% in experiment [20].
Regarding `Cc1ccccc1C`, the Potency entry in experiment [1], in [2], in experiment [3], in [4], in experiment [5] and in experiment [6] was “inactive” in each case. Further, the Potency result in experiment [7], in [8], in experiment [9], in experiment [10], in experiment [11] and in experiment [12] was “inactive” throughout. Besides, the Potency entry in [13], in [14], in experiment [15], in [16], in experiment [17] and in experiment [18] was “inactive” in each case. In addition, the max response in [19] was -17.8% and 4.54%; in experiment [20] it was -12.4% and -5.18%.
With `c1ccc2c(c1)c1cccc3ccc4cccc2c4c31`, the Potency entry in [1], in [2], in experiment [3], in [4], in experiment [5] and in experiment [6] was “inactive” throughout. Further, the Potency entry in [7], in experiment [8], in [9], in experiment [10], in [11] and in experiment [12] was “inactive” throughout. Also, the Potency result in [13], in experiment [14], in [15], in experiment [16], in [17] and in experiment [18] was “inactive” throughout. In addition, the max response in [19] is -0.0817% and -5.96%; in [20] it was 0.963% and -16.2%.
On to `Cc1ccc([N+](=O)[O-])c(C)c1`, for which the Potency result in experiment [1], in experiment [2], in experiment [3], in experiment [4], in experiment [5] and in [6] was “inactive” throughout. For the same compound, the Potency entry in experiment [7], in [8], in experiment [9], in [10], in experiment [11] and in experiment [12] was “inactive” in each case. Further, the Potency result in experiment [13], in [14], in [15], in experiment [16], in [17] and in [18] was “inactive” in each case. The max response was -3.32% and -3.26% in experiment [19]; 0.892% and -5.18% in [20].
Regarding `CN(C)C=O`, the Potency entry in [1], in experiment [2], in [3], in [4], in [5] and in [6] was “inactive” in each case. Further, the Potency result in experiment [7], in experiment [8], in experiment [9], in [10], in [11] and in experiment [12] was “inactive” in each case. In addition, the Potency result in [13], in experiment [14], in [15], in [16], in [17] and in experiment [18] was “inactive” each time. In addition, the max response in experiment [19] was -6.03% and 8.83% and -4.93%; in experiment [20] it was -10.8% and 1.33% and 0.809%.
